Source: PubChem
TDP1 cell CPT = growth inhibition of DT40 Tdp1-/-;hTDP1 cells with camptothecin (screen for TDP1 inhibitors) | chicken DT40 Tdp1-/-;hTDP1 cells + 20 nM CPT, ATP luminescence, 48 h | Potency, µM (top dose mostly 46.2 µM), for inactives: at the top dose activity change, negative = growth inhibition, most hits filed as inhibitors | 420,000 compounds, 12% hits | AID 686979; note: potency is the fitted concentration of half-maximal effect; nearly all actives have a fitted effect of over 55% in size
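Chicken DT40 Tdp1-/- cells complemented with human TDP1, 400 cells/well, exposed to compounds plus 20 nM camptothecin for at least 48 h at 37 C; viability read as ATP content by CellTiter-Glo luminescence.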
Six1-Eya2 blk = blocks human Six1 binding to Eya2 | 360,000 compounds, 0.56% hits | activity change, % (concentration not given with the values) | Q15475+O00167 | AlphaScreen GST-Six1/His-Eya2 binding, biochemical; stronger effect = lower value; in the data active = activity change below about -65%; inconclusive = mostly about -30% to -63%
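GST-Six1 + His-Eya2 (5X stock: 250/500 nM); Tris pH 8.0, 300 mM NaCl, 0.05% BSA, 0.02% Tween 20; GSH donor/Ni acceptor beads; 1 h 37 °C dark; AlphaScreen readout.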
TDP1 inh = inhibitors of human tyrosyl-DNA phosphodiesterase TDP1; Q9NUW8; recombinant TDP1, AlphaScreen DNA substrate cleavage; Potency, µM (doses to about 130 µM), for inactives: at the highest dose activity change, negative = inhibition, hits mostly inhibitors; 350,000 compounds, 0.28% hits; note: potency is the fitted concentration of half-maximal effect; nearly all actives have a fitted effect of over 40% in size
Target sequence (Q9NUW8 whole entry, looked up): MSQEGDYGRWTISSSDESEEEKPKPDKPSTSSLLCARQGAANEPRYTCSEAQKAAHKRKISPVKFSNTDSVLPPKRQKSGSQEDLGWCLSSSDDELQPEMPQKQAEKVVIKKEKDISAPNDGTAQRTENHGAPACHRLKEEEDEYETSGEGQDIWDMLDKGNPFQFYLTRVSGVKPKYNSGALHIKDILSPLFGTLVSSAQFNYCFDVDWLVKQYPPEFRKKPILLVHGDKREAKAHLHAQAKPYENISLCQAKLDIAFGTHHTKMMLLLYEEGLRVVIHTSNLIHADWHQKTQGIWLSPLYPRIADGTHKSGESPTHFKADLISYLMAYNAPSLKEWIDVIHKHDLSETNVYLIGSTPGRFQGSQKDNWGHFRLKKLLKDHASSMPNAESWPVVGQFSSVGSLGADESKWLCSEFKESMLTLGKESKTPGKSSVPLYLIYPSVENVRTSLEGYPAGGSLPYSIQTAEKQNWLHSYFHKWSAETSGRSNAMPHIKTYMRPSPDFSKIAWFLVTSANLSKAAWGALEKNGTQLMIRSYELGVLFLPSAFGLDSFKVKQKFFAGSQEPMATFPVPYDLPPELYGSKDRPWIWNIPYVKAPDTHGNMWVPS
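E. coli-derived human Tdp1, 1 nM final. Cpd preinc 15 min RT; substrate 15 nM final, 5 min RT; AS bead mix 10 ug/ml final, 10 min RT. Signal loss = tyrosine-FITC cleavage. No-enzyme wells = max signal.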
IL-1B inflam inh = inflammasome signaling inhibition, IL-1 beta readout. 360,000 compounds, 4.7% hits. AID 743279. THP-1 LPS/ATP IL-1B secretion, AlphaLISA, 16 h; stronger effect = lower value. activity change, % at 57.5 µM; in the data active = activity change below about -50%; inconclusive = mostly about -30% to -49%
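Secreted IL-1B measured by AlphaLISA bead assay after 16 h compound exposure of THP-1 cells; compounds (final up to 57.5 uM) added 1 h before LPS (250 ng/mL) and ATP (1.25 mM) stimulation; lower signal means less secretion.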
DT40 TDP1 no CPT = qHTS for Inhibitors of human tyrosyl-DNA phosphodiesterase 1 (TDP1): qHTS in cells in absence of CPT; DT40 Tdp1-/- hTDP1 cells, no CPT, ATP luminescence, 48 h; Potency, µM (top dose mostly 46.2 µM), inactives show at the highest dose activity change, negative = growth inhibition, hits mostly inhibitors; 420,000 compounds, 15% hits; note: potency is the fitted concentration of half-maximal effect; nearly all actives have a fitted effect of over 55% in size
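Readout: luminescence from CellTiter-Glo after 30 min in the dark at RT. Cells: DT40 Tdp1-/- with stable hTDP1, 400/well. Exposure: compounds alone, ≥48 hr, 37 °C.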
CtBP-E1A blk = inhibitors of CtBP/E1A interaction; AlphaScreen GST-E1A/His-CtBP binding, 1536-well; stronger effect = lower value; activity change, % (concentration not given with the values); 340,000 compounds, 0.49% hits; AID 651724; in the data active = activity change below about -65%; inconclusive = mostly about -30% to -63%
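Protein mix (5X: 125 nM each GST-E1A, His-CtBP) was incubated with pinned compound 2 h at 37 deg C in dark, in 50 mM Tris pH 8.0 buffer with 300 mM NaCl. Glutathione donor and nickel acceptor beads followed; AlphaScreen signal read after 1 h.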
* marks the source's active call; other numbers are inactive results; ? = inconclusive; . = no result given; ! = repeats disagree; [ ] = remark or other dose. Only some compounds are listed: those with a hit (about 18% of all), similar ones and a draw of the others. Unless noted, calls come from the whole dose curve; as a rule, active = well fitted curve in the direction sought with a large enough effect; inconclusive = small, poorly fitted or top-dose-only effect, or another doubt; inactive = no such curve, though single readings can be large; an effect the other way counts as inactive or inconclusive. % is set by controls: 0 for no effect and ±100 for the full control effect.

SMILES | TDP1 cell CPT | Six1-Eya2 blk | TDP1 inh | IL-1B inflam inh | DT40 TDP1 no CPT | CtBP-E1A blk
CN(C)c1ccc(/C=N/NC(=O)c2nonc2N)cc1[N+](=O)[O-] | ? | -5.6 | 5.1% | 11.7 | ? | .
CCOC(=O)N1C(=O)[C@](CC)(c2ccccc2)N1C(=O)OCC | 8.2µM* | -1.1 | . | -97.6* | ? | 3.9
Cc1cc([N+](=O)[O-])ccc1NC(=S)NC1CCCC1 | -26.1% | 8.7 | 3.7% | 11.4 | -13.8% | 1.8
Brc1cccc(OCCCN2CCCCCC2)c1 | -14.1% | -5.9 | -8.2% | -11.2 | ? | 1.5
O=C(Nc1ccccc1)c1ccc(F)cc1F | 9.0% | -0.5 | . | -4.7 | 3.6% | 8.1
CC(=O)c1ccc2c(c1)OCCOCCOCCO2 | -4.5% | -8.6 | . | 6.3 | -9.4% | -5.4
O=C(COc1ccc(Cl)cc1Cl)N/N=C/C1CC=CCC1 (stereo not drawn) | -18.1% | -2.7 | 5.5% | -13.8 | -16.6% | -1.3
CC1Sc2n(c3ccccc3[n+]2C)N=C1c1ccccc1 (stereo not drawn) | 1.46µM* | -0.3 | 2.6% | -5.3 | 1.46µM* | -2.6
CCCCc1ccc(-n2nc3ccc(NC(=O)c4cc5ccccc5o4)cc3n2)cc1 | ? | . | 4.8%[2.28 µM] | . | 10.3µM* | .
COCc1ccc(C(=O)N2CCOc3ccc(CN4CCN(c5ccc(F)cc5)CC4)cc3C2)o1 | 20.6µM* | . | . | . | 20.6µM* | .
O=C(O)c1cccc(Sc2ccc(Br)cc2C(=O)O)c1 | -12.9% | 2.2 | 2.5% | 23.9 | -4.8% | -11.4
O=C(CSc1ccc(-c2ccccn2)nn1)N1CCCc2ccccc21 | ? | -80.4* | 0.6% | 154.6 | ? | -66.2*
Cc1ccc(N/C(C(Cl)=C(Cl)Cl)=C(/Cl)[N+](=O)[O-])c(C)c1 | 23.1µM* | 2.6 | 8.9% | -18.5 | 16.4µM* | .
Cc1ccc(-n2c(N)c(C(=O)N3CCOCC3)sc2=S)cc1 | ? | -1.4 | 6.9% | -12.2 | -22.2% | -1.4
Cc1cccc(NC(=O)COC(=O)C2C3CC4OC(=O)C2C4C3)c1C (stereo not drawn) | 6.8% | 8.4 | 4.5% | 25.7 | 0.7% | -2.2
COc1ccc(-c2cc3nc(C)c(CCC(=O)NCc4ccco4)c(C)n3n2)c(OC)c1 | ? | -11.1 | 0.0% | -22.8 | ? | -7.6
c1cc2c3c(cccc3c1)NC1(CCCC1)N2 | ? | -7.2 | . | -10.4 | -27.9% | 9.6
Cc1cc(N2CCN(c3ccccc3)CC2)n2cc(-c3ccccc3)nc2n1 | ? | -23.0 | 9.8% | -68.1* | 10.3µM* | -14.4
CCc1ccc(NC(=O)CSc2ccc(-c3cccs3)nn2)cc1 | -19.1% | . | -5.1% | . | -24.5% | .
Cc1ccccc1NC(=O)c1ccc(CN2CC(=O)N3CCCCC3C2=O)cc1 (stereo not drawn) | 3.3% | 1.4 | . | 4.2 | -9.5% | 6.1
C=C1CCC2[C@](C)(CO)[C@H](O)CC[C@@]2(C)[C@@H]1C/C=C1/C(=O)OC[C@H]1O (stereo partly drawn) | 13.6%[9.04 µM] | . | 5.0% | . | -27.5%[9.04 µM] | .
Cc1cc(Br)ccc1SCC(=O)OCC(=O)NC1CCCC1 | -4.7% | 4.8 | 1.6% | 13.5 | -1.6% | .
Cn1nccc1-c1coc2c(C(=O)N3CCOCC3)cccc12 | -7.6% | 0.1 | . | 0.0 | -6.4% | 3.8
O=C(O)c1ccc(C2SCC(=O)N2Cc2ccco2)cc1 (stereo not drawn) | -0.2% | 16.5 | 0.0% | 12.4 | 3.4% | 10.6
O=C(Nc1ccc(F)cc1)Nc1ccc(Oc2ncnc3cc(Cl)ccc23)nc1 | 13.1% | -0.2 | . | 19.4 | 10.6% | 3.2
SMILES | TDP1 cell CPT | Six1-Eya2 blk | TDP1 inh | IL-1B inflam inh | DT40 TDP1 no CPT | CtBP-E1A blk
O=C(COC(=O)c1cnc(Cl)c(Cl)c1)NC1CCCC1 | -2.3% | 4.1 | . | ? | -22.6% | -5.3
CCc1ccccc1NC(=O)c1cc(S(=O)(=O)NCCc2ccc(OC)c(OC)c2)ccc1F | 20.6µM* | . | 5.2% | . | 16.4µM* | .
C=CCn1c(SCc2nc3sc(C(=O)O)c(C)c3c(=O)[nH]2)nnc1-c1ccccc1 | 6.5% | -0.2 | . | 29.9 | -0.7% | -23.5
CCC[n+]1c(C)sc2c3c(ccc21)CCCC3 | 1.84µM* | 34.1 | -4.7% | -96.8* | 2.31µM* | 0.4
C[C@@H]1CN([C@H](C)CO)C(=O)c2cc(NC(=O)Nc3ccc(C(F)(F)F)cc3)ccc2O[C@H]1CN(C)S(=O)(=O)c1ccccc1 | ? | -4.9 | 0.4% | ? | ? | -0.2
Fc1ccccc1COc1ccccc1/C=N/Nc1nc(N2CCCC2)nc(N2CCCC2)n1 | ? | -5.0 | 5.5% | 3.7 | 20.6µM* | 3.9
COc1cccc(-c2sc3cc(OC)c(OC)cc3c2-c2ccc(OCCN3CCCCC3)cc2)c1 | 18.4µM* | -27.1 | 7.9%[56.1 µM] | -11.3 | 13µM* | ?
CCC(C)C(N)C(=O)NC(CC(N)=O)C(=O)NC(CC(C)C)C(=O)NC(CCCCN)C(=O)NC(C)C(=O)NC(CC(C)C)C(=O)NC(C)C(=O)NC(C)C(=O)NC(CC(C)C)C(=O)NC(C)C(=O)NC(CCCCN)C(=O)NC(CCCCN)C(=O)NC(C(=O)NC(CC(C)C)C(N)=O)C(C)CC (stereo not drawn) | . | . | 12.8% | . | . | .
Cc1cccc(C(=O)Nc2ccccc2OCc2cc(=O)n3ccccc3n2)c1 | -11.2% | . | 2.7% | . | -12.1% | .
COc1ccccc1OCC(=O)N1CCC(c2nc3ccccc3o2)CC1 | ? | . | 6.8% | . | ? | .
Cc1ccc(C(=O)Nc2cccc(C(=O)NC3CCCC3)c2)cc1 | ? | -8.5 | 1.4% | -10.2 | 16.4µM* | 4.2
C=C1CCC2[C@](C)(CO)[C@H](O)CC[C@@]2(C)[C@@H]1C/C=C1\C(=O)OC[C@H]1O (stereo partly drawn) | 3.66µM* | -0.1 | . | -87.7* | 4.61µM* | 1.6
CCN(CC)C(=O)c1sc2c(c1C)c(=O)n(-c1ccc(OC)cc1OC)c(=O)n2Cc1cc(C)ccc1C | ? | . | 4.4% | . | ? | .
O=C(/C=C/c1ccco1)Nc1cccnc1Cl | -29.3% | -3.9 | -11.0% | -13.4 | ? | .
Cc1cc2c(n1-c1ccc(C(=O)NCc3cccc(Br)c3)cc1)CCC(C)C2 (stereo not drawn) | ? | . | 5.0% | . | 14.6µM* | .
O=[N+]([O-])c1cccc(-c2c(-c3ccccc3)ncc3cc(F)ccc23)c1 | 8.2µM* | -27.5 | 3.8% | 20.4 | 20.6µM* | -19.3
CC1CCN(c2nn3c(=O)c(C(=O)NCCc4ccccc4)cnc3s2)CC1 | 9.2µM* | . | -5.3% | . | ? | .
